# According to PubChem BioAssay AID624331 (National Center for Advancing Translational Sciences (NCATS), 2012):
# Inconclusive results are not listed. Entries that show only a call come without a potency. Activity calls are given as the source filed them. The call rests on the fitted dose curve; in most records, active means well fitted activation curve with a large enough effect; inconclusive means small, poorly fitted or top-dose-only effect; inactive means no such curve, though single readings can be large or run the other way.
# Assay: qHTS assay for re-activators of p53 using a Luc reporter: Hit Validation with no p53 Expressed
# Settings: p53-null cells, luciferase reporter counter-screen; series mostly up to 46.1 µM
# Summary of the method: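 Counter-screen of primary hits in a cell line not transfected with p53, in Opti-MEM with 10% FBS; compounds at several concentrations (10 mM stock, 1:5; top 46.1 µM in well), 24 h at 37 deg C, 5% CO2. Luminescence read after 10 min with Amplite reagent.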
# Potency means the concentration at half of the fitted maximal effect.
row,Structure (SMILES),Potency
1,Cc1ccc(CSc2nc3ccncc3[nH]2)cc1,inactive
2,Cc1cc(NC(=O)c2cccc(COc3ccc(Br)cc3)c2)no1,inactive
3,CC1=CN2C(=N)/C(=C/c3ccc(C)o3)C(=O)N=C2S1,inactive
4,N#C/C(=C\c1ccccc1[N+](=O)[O-])c1nc(C2CC2)cs1,11.6 µM (active)
5,O=C(CCN1C(=O)NC2(CCCC2)C1=O)Nc1ccc(-c2nc3ccccc3s2)cc1,2.31 µM (active)
6,O=C(Nc1nnc(-c2ccccc2F)s1)C1CCN(S(=O)(=O)c2ccc(Cl)cc2)CC1,inactive
7,O=C(O)C1C2C=CC(C2)C1C(=O)Nc1ccccc1Br (centres undefined),inactive
8,CCCS(=O)(=O)N1CCC(C(=O)NCCN(CC)c2ccccc2)CC1,inactive
9,COc1ccc(C(=O)O/N=C(\N)c2ccccc2)c(OC)c1,1.16 µM (active)
10,Cc1ccnc(NC(=O)CCC2CCCCC2)c1,inactive
11,CN(/N=C/c1ccc2c(c1)OCO2)c1ccccc1,inactive
12,C=CCOc1c(Br)cc(CNCCCN2CCOCC2)cc1OC,inactive
13,CCCCC(=O)Nc1cccc(NC(=S)NC(=O)Cc2ccccc2)c1,inactive
14,O=C(Nc1ccc(N2CCCCCC2)cc1)c1ccc[nH]1,1.84 µM (active)
15,CCOc1cccc(-c2c(C(=O)N/N=C(\C)c3ccccn3)nnn2-c2nonc2N)c1,inactive
16,O=C(c1ccc(N2CCN(S(=O)(=O)c3ccccc3)CC2)c([N+](=O)[O-])c1)N1CCOCC1,inactive
17,O=C1/C(=C/Nc2ccc3c(c2)OCO3)CCc2ccccc21,inactive
18,COc1cccc(-c2cn3nc4c(nc3n2)CCCC4)c1,inactive
19,C#CCOc1ccc(/C=C2\SC(=S)N(Cc3cccnc3)C2=O)cc1,inactive
